Reference: PubChem BioAssay AID911 (National Center for Advancing Translational Sciences (NCATS), 2007)
The other results are listed elsewhere or left out. A call without a number means that no potency is given here. Records with an inconclusive call do not appear. Active and inactive are the calls of the source. The call rests on the fitted dose curve.

biological target: Microtubule-associated protein tau (Homo sapiens) (UniProt P10636); experiment: Tau ThS binding assay; conditions: recombinant tau filaments, Thioflavin S fluorescence displacement
Sequence (P10636 whole entry, looked up): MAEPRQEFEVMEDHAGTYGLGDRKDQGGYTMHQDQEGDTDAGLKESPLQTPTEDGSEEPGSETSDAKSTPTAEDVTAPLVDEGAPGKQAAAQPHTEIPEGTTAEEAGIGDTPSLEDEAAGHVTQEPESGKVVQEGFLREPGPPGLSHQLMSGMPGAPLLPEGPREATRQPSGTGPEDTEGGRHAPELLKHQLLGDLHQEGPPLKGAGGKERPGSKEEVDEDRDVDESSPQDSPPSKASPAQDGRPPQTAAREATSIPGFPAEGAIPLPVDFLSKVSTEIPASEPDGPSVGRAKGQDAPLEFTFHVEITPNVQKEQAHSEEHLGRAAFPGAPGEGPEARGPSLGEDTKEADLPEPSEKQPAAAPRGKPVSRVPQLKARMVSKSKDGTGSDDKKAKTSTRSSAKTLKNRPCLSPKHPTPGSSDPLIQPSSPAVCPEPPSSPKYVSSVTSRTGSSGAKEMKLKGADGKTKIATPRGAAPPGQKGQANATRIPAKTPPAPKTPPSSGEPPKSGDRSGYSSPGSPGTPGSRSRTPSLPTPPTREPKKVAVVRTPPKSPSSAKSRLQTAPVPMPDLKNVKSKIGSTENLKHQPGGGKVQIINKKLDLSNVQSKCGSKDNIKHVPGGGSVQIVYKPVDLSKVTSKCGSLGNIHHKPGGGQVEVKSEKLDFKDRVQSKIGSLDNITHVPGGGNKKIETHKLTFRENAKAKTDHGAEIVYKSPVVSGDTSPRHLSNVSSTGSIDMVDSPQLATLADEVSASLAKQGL
Excerpt: NIH Molecular Libraries Screening Centers Network [MLSCN] NIH Chemical Genomics Center [NCGC] MLSCN Grant: 1 X01 MH079825-01 Assay Provider: Jeffrey A. Kuret, Ohio State University NCGC Assay Overview: This assay is a confirmation study for the qHTS Assay for Tau Filament Binding (PubChem AID 596). Tau monomers form filaments in vitro in the presence of arachidonic acid. The dye Thioflavine S (ThS) binds to tau filaments and upon binding, increases in fluorescence several fold. Small molecules that displace ThS binding or prevent filament binding are identified by a reduction in ThS fluorescence.
NCGC Assay Protocol Summary The assay was performed in 96-well round bottom opaque plates (VWR, West Chester, PA) in 100 uL final volume. Recombinant His6-htau40 was diluted to 5 uM in assembly buffer (10 mM HEPES, pH 7.4, 100 mM NaCl, 5 mM dithiothreitol) containing 50 uM arachidonic acid inducer. ThS probe was then added to a final concentration of 10 uM with test compounds assayed at nine 3-fold dilutions beginning at 10 uM final concentration. Each compound was tested at least twice in separate assays. Controls without protein or without compound were included on each plate. […] Fluorescence (ex = 440 nm; em = 485 nm) was measured after brief shaking (10 s) in a FlexStation plate reader (Molecular Devices, Sunnyvale, CA) operated at sensitivity 10, automatic PMT. […]

Row | SMILES | outcome | Potency
1 | O=C(CCCCn1c(=O)[nH]c2ccccc2c1=O)NCc1ccc2c(c1)OCO2 | inactive | 
2 | Oc1ccc(O)c2c(O)cccc12 |  | 4.97 µM (active)
